Test results: PubChem BioAssay (Tox21)
Records with an inconclusive call do not appear. Where a call stands in place of a potency, no number is given. The source made the active and inactive calls. Calls come from the whole dose curve; as a rule, active = well fitted curve in the direction sought with a large enough effect in the repeat runs; inconclusive = weak or mixed curves; inactive = no such curve, though single readings can be large; an effect the other way counts as inactive or inconclusive.

Columns and labels:
[1] = biological target: Cytochrome P450 2C19 (Homo sapiens) (UniProt P33261); assay: Cytochrome P450 Family 2 Subfamily C Member 19 (CYP2C19) small molecule antagonists: luciferase reporter qHTS assay (AID 1671197); conditions: P450-Glo CYP2C19 enzyme, luciferin luminescence, 1 h; series mostly up to 115 µM; note: nearly all actives have a fitted effect of over 65% in size
Cytochrome P450 2C19 (Homo sapiens), sequence (P33261 whole entry, looked up): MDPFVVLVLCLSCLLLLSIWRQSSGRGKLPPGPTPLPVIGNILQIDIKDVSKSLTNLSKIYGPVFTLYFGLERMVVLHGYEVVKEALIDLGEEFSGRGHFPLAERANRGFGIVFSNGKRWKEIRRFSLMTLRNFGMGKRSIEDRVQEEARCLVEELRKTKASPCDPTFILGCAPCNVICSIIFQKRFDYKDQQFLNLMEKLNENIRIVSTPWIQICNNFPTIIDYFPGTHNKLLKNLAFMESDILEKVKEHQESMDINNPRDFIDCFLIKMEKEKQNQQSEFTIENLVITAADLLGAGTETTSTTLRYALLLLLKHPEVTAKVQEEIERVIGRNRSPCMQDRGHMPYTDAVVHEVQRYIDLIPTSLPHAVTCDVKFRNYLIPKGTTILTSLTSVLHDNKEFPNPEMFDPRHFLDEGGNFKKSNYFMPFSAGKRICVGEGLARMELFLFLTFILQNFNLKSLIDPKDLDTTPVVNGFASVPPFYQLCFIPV
Outline: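 CYP2C19 P450-Glo, 1536-well qHTS. Cpd + enzyme/proluciferin substrate 10 min RT; + NADPH regen, 37C 1 h; stop with luciferin detection reagent, 20 min RT, luminescence (RLU). Pos ctrl ketoconazole.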

[2] = biological target: Cytochrome P450 2C9 (Homo sapiens) (UniProt P11712); assay: Cytochrome P450 Family 2 Subfamily C Member 9 (CYP2C9) small molecule antagonists: luciferase reporter qHTS assay (AID 1671198); conditions: P450-Glo CYP2C9 enzyme assay, luciferin luminescence; series mostly up to 53 µM; note: nearly all actives have a fitted effect of over 50% in size
Cytochrome P450 2C9 (Homo sapiens), sequence (P11712 whole entry, looked up): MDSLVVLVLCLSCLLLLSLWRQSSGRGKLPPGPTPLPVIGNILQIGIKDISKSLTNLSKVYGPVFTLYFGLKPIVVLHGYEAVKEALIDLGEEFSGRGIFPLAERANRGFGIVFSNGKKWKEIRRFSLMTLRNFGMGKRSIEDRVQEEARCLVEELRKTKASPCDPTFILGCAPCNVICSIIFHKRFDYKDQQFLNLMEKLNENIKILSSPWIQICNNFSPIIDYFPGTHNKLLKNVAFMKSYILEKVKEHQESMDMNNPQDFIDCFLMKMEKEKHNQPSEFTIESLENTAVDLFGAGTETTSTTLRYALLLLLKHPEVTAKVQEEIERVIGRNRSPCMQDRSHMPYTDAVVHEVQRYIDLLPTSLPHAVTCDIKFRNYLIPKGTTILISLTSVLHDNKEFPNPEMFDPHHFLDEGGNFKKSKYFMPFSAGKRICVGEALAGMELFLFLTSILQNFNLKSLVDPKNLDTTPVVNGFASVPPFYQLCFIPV
Outline: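 P450-Glo proluciferin substrate with CYP2C9 enzyme; 10 min RT preincubation, then NADPH regeneration 1 h at 37C; luciferin detection reagent 20 min RT, luminescence in relative luminescence units.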

[3] = biological target: Cytochrome P450 1A2 (Homo sapiens) (UniProt P05177); assay: Cytochrome P450 Family 1 Subfamily A Member 2 (CYP1A2) small molecule antagonists: luciferase reporter qHTS assay (AID 1671199); conditions: P450-Glo CYP1A2 enzyme, luciferin luminescence, 1 h; series mostly up to 53 µM; note: nearly all actives have a fitted effect of over 50% in size
Cytochrome P450 1A2 (Homo sapiens), sequence (P05177 whole entry, looked up): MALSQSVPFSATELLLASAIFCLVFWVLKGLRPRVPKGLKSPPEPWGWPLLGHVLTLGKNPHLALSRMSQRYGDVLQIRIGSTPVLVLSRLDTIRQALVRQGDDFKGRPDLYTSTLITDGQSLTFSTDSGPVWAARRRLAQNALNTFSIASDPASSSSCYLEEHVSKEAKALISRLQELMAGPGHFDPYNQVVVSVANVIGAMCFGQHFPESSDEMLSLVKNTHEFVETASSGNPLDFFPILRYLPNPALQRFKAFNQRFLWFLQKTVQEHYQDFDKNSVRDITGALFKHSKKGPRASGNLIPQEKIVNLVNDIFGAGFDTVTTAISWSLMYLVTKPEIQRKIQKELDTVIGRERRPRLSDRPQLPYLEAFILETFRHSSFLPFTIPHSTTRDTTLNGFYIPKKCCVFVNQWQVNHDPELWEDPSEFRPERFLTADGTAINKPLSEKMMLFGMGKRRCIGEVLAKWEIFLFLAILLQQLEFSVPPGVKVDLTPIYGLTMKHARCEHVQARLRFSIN
Outline: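 P450-Glo CYP1A2 enzyme–proluciferin substrate mix with compound 10 min at room temperature, then NADPH regeneration 1 h at room temperature. Luciferin detection reagent added, luminescence read after 20 min; furafylline positive control.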

[4] = biological target: Voltage-gated inwardly rectifying potassium channel KCNH2 (Homo sapiens) (UniProt Q12809); assay: Human Ether-a-go-go-Related Gene (hERG) channel small molecule antagonists: fluorescence cell-based qHTS assay (AID 1671200); conditions: hERG-U2OS cells, FluxOR thallium flux fluorescence; series mostly up to 76.8 µM; note: nearly all actives have a fitted effect of over 50% in size
Voltage-gated inwardly rectifying potassium channel KCNH2 (Homo sapiens), sequence (Q12809 whole entry, looked up): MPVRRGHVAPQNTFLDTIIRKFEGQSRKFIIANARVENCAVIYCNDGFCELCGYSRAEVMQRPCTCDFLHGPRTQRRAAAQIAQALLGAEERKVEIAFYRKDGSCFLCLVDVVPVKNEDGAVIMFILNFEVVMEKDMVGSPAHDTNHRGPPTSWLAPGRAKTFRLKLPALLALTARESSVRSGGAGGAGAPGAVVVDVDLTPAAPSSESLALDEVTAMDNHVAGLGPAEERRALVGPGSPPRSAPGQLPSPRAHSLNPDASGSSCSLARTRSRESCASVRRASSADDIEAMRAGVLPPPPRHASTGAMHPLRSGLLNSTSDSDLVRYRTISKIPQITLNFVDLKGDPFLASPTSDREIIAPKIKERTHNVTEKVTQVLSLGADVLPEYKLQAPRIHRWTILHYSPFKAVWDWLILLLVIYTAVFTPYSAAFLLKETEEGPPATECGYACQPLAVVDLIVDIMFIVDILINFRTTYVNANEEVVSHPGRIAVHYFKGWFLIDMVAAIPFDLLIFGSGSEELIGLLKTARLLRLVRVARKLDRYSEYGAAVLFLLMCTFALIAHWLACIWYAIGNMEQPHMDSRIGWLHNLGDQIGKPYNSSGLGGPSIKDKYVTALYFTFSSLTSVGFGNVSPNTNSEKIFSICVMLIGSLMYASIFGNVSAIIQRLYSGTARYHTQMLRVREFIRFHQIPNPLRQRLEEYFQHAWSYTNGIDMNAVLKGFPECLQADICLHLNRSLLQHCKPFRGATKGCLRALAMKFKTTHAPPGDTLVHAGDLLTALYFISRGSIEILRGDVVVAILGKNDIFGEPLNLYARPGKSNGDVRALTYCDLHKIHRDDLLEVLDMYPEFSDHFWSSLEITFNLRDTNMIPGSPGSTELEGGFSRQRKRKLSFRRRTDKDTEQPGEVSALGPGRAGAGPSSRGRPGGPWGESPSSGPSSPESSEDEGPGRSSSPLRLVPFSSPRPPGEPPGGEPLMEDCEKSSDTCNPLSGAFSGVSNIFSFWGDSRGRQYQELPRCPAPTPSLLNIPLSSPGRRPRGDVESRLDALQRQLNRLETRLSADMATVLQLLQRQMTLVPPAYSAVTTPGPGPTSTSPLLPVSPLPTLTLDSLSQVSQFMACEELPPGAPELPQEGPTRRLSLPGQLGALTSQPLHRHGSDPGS
Outline: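 Measured: Tl+ flux via fluorescence (480/540 nm) in hERG-expressing U2OS cells after 1 h dye loading at room temperature.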

[5] = biological target: Cytochrome P450 3A4 (Homo sapiens) (UniProt P08684); assay: Cytochrome P450 Family 3 Subfamily A Member 4 (CYP3A4) small molecule antagonists: luciferase reporter qHTS assay (AID 1671201); conditions: P450-Glo CYP3A4 enzyme, luciferin luminescence, 1 h; series mostly up to 115 µM; note: nearly all actives have a fitted effect of over 50% in size
Cytochrome P450 3A4 (Homo sapiens), sequence (P08684 whole entry, looked up): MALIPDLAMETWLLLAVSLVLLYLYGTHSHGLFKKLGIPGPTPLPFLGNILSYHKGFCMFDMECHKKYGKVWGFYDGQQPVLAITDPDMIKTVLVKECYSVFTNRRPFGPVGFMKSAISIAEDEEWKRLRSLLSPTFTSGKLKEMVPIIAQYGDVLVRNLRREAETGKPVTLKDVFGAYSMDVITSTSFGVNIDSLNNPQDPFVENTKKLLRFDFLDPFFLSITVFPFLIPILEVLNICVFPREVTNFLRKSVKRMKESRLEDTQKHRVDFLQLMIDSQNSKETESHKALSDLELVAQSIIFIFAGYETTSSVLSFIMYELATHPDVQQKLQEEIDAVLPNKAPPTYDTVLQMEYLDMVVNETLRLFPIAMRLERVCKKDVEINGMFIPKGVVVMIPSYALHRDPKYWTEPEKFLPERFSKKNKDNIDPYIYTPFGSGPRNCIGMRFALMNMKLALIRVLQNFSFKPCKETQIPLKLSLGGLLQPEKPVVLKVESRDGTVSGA
Outline: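 Setup: enzyme-substrate mix, compound pin transfer, 10 min RT. Reaction: NADPH regeneration solution, 1 h RT. Readout: detection reagent stops turnover, luminescence measured after 20 min, expressed in relative luminescence units.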
Potency is the fitted concentration of half-maximal effect.

Row | SMILES | Potency [1] | Potency [2] | Potency [3] | Potency [4] | Potency [5]
1 | COc1cc(C)ccc1C(C)C | inactive | inactive | inactive | inactive | inactive
2 | COC(=O)/C=C(/C)N | inactive | inactive |  | inactive | inactive
3 | C[C@]12C(=O)OC(=O)[C@H]1[C@H]1C=C[C@@H]2C1 | inactive | inactive |  | inactive | inactive
4 | COC(=O)C(C)O (configuration not stated) | inactive | inactive |  | inactive | inactive
5 | CCOC(=O)c1cc(=O)c2c(OCC(COc3cccc4oc(C(=O)OCC)cc(=O)c34)OC(=O)[C@@H](N)CCCCN)cccc2o1 | inactive | 15.5 µM (active) |  | inactive | 
6 | O=CCCc1ccccc1 | 25.2 µM (active) | 35.6 µM (active) |  | inactive | 
7 | OCCN1CCN(CCO)CC1 | inactive | inactive | inactive | inactive | inactive
8 | Cc1ccc(C=O)s1 | inactive | inactive |  | inactive | inactive
9 | CCCCCCCCCCCCOCCOS(=O)(=O)O | 79.6 µM (active) | 71 µM (active) |  | inactive | inactive
10 | CCCCCCCCCC#N | inactive | inactive |  | inactive | inactive
11 | N#CSCC(=O)O | inactive | inactive | inactive | inactive | inactive
12 | CCCCOc1cc(C(=O)NCCN(CC)CC)c2ccccc2n1 | 34.7 µM (active) | inactive |  | 5.35 µM (active) | 
13 | CCOc1ccc(NS(=O)(=O)c2ccc(N)cc2)nn1 | 30.9 µM (active) | inactive | inactive | inactive | inactive
14 | CC(=O)OC1C2(C)CCC(C2)C1(C)C (configuration not stated) | inactive | inactive |  | inactive | inactive
15 | CC[C@H]1CC[C@H](NCc2cc3c(cc2OC)[C@H]2C[C@H]2C(=O)N3C)[C@H](c2ccccc2)N1 | inactive |  |  | inactive | 
16 | OCC(CBr)(CBr)CBr | inactive |  | inactive | inactive | inactive
17 | CC1=C(CC(=O)O)c2cc(F)ccc2/C1=C\c1ccc(S(C)(=O)=O)cc1 | inactive |  | 17.4 µM (active) | inactive | inactive
18 | CC(C)CCCCCCc1ccc(OCCOCCO)cc1 | inactive |  |  | inactive | inactive
19 | CC1CN(c2ccccc2)NC1=O (configuration not stated) |  | 20 µM (active) | 22.4 µM (active) | inactive | 
20 | Nc1ccc2ccccc2c1S(=O)(=O)O | 40.7 µM (active) |  | 3.24 µM (active) | inactive | 57.5 µM (active)
